# PubChem BioAssay (Tox21)
# “And” between values parts separate entries of the source, which are not always exact repeats. Equal entries are not always repeated. Results filed as inconclusive are left out. Where a call stands in place of a potency, no number is given. A number with no mark means an inactive call. The source made the active and inactive calls. Calls follow the shape of the dose curve; as a rule, active = well fitted curve in the direction sought with a large enough effect in the repeat runs; inconclusive = weak or mixed curves; inactive = no such curve, though single readings can be large; an effect the other way counts as inactive or inconclusive.
# Legend:
# [1] = A CellTox Green Cytotoxicity Assay to monitor cytotoxicity in HepG2 cells - 32 hour (AID 1224883); also: nearly all actives have a fitted effect of over 50% in size; also: potency is read from the fitted curve at half-maximal effect
# Summary of the method: (§1)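 Real-time, homogeneous cytotoxicity readout: dead-cell DNA staining by CellTox Green in HepG2 monolayers, fluorescence measured at timed intervals up to 40 h of continuous compound exposure.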
# [2] = A CellTox Green Cytotoxicity Assay to monitor cytotoxicity in HEK293 cells - 8 hour (AID 1224884); also: nearly all actives have a fitted effect of over 35% in size; also: potency is read from the fitted curve at half-maximal effect
# Summary of the method: (§2)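 Cytotoxicity was tracked continuously in HEK293 cells by a DNA-binding dye excluded from viable cells. Compounds were transferred in DMSO 5 h after seeding; fluorescence was recorded at intervals up to 40 h.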
# [3] = qHTS RealTime-Glo MT Cell Viability Assay in HepG2 cells - 16 hour (AID 1224885); also: nearly all actives have a fitted effect of over 50% in size; also: potency is read from the fitted curve at half-maximal effect
# Summary of the method: (§3)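 HepG2 cells were seeded at 600 cells/well together with NanoLuc luciferase and a cell-permeant prosubstrate, preincubated 5 h at 37 C/5% CO2, then pin-dosed with compounds in DMSO. Nonlytic luminescence from viable cells was read at each time point.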
# [4] = qHTS RealTime-Glo MT Cell Viability Assay in HEK293 cells - 24 hour (AID 1224886); also: nearly all actives have a fitted effect of over 50% in size; also: potency is read from the fitted curve at half-maximal effect
# Summary of the method: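 HEK293 cells were seeded at 600 cells/well together with NanoLuc luciferase and cell-permeant prosubstrate, preincubated 5 h at 37 C/5% CO2, then given compound in DMSO by pintool. Luminescence from viable-cell prosubstrate reduction was read repeatedly over 40 h.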
# [5] = qHTS RealTime-Glo MT Cell Viability Assay in HEK293 cells - 8 hour (AID 1224887); also: nearly all actives have a fitted effect of over 50% in size; also: potency is read from the fitted curve at half-maximal effect
# Summary of the method: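 Nonlytic bioluminescent viability monitoring. HEK293 at 600 cells/well with reagent; 5 h settle; compound transfer by pintool; plates held at 37 C and read at set time points.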
# [6] = A CellTox Green Cytotoxicity Assay to monitor cytotoxicity in HEK293 cells - 16 hour (AID 1224888); also: nearly all actives have a fitted effect of over 35% in size; also: potency is read from the fitted curve at half-maximal effect
# Summary of the method: as §2
# [7] = qHTS RealTime-Glo MT Cell Viability Assay in HepG2 cells - 0 hour (AID 1224889); also: nearly all actives have a fitted effect of over 50% in size
# Summary of the method: as §3
# [8] = qHTS assay to identify small molecule antagonists of the estrogen receptor alpha (ER-alpha) signaling pathway using the BG1 cell line in the presence of 0.1 nM 17-beta-estradiol - cell viability counter screen (AID 1259241); also: nearly all actives have a fitted effect of over 40% in size; also: potency is read from the fitted curve at half-maximal effect
# Summary of the method: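 Cytotoxicity counter-screen: live-cell protease activity measured by fluorescence (30 min reagent step) in the same wells. Cells were VM7Luc4E2 with endogenous ER-alpha and ERE-driven luciferase, treated 22 hr at 37C alongside 0.1 nM 17beta-estradiol final.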
# [9] = qHTS assay to identify small molecule antagonists of the androgen receptor (AR) signaling pathway using the MDA cell line in the presence of 0.5 nM R1881 - cell viability counter screen (AID 1259242); also: nearly all actives have a fitted effect of over 45% in size; also: potency is read from the fitted curve at half-maximal effect
# Summary of the method: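 Cytotoxicity toward MDA-kb2 cells is measured by CellTiter-Fluor live-cell protease fluorescence after 16 hr compound exposure at 37C in the presence of 0.5 nM R1881 stimulator.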
# [10] = A CellTox Green Cytotoxicity Assay to monitor cytotoxicity in HepG2 cells - 8 hour (AID 1224890); also: nearly all actives have a fitted effect of over 45% in size; also: potency is read from the fitted curve at half-maximal effect
# Summary of the method: as §1
Structure (SMILES),Potency [1],Potency [2],Potency [3],Potency [4],Potency [5],Potency [6],Potency [7],Potency [8],Potency [9],Potency [10]
COCC(=O)O[C@]1(CCN(C)CCCc2nc3ccccc3[nH]2)CCc2cc(F)ccc2[C@@H]1C(C)C,10.7 µM (active),inactive,19 µM (active),6.01 µM (active),6.74 µM (active),23.9 µM (active),inactive,inactive,21.1 µM (active),–
CCCCN(C)C,inactive,inactive,inactive,inactive,inactive,–,inactive,inactive,inactive,inactive
CC(C)CCOCCC(C)C,inactive,inactive,inactive,inactive,inactive,inactive,–,inactive,inactive,inactive
CCCCCCCC/C=C\CCCCCCCC(=O)NCc1ccc(O)c(OC)c1,inactive,inactive,inactive,2.39 µM (active),1.51 µM (active),–,inactive,inactive,inactive,inactive
CC(C)(C)C1=CC(=O)C=C(C(C)(C)C)C1=O,inactive,inactive,inactive,inactive,inactive,inactive,inactive,inactive,inactive,inactive
CSc1ccc2c(c1)N(CCC1CCCCN1C)c1ccccc1S2 (configuration not stated),34.5 µM (active) and 23.9 µM (active),34.5 µM (active),54.7 µM (active) and 23.9 µM (active),15.4 µM (active),19.4 µM (active),30.8 µM (active),–,–,54.3 µM (active),–
CN1CN(C)CN(C)C1,inactive,inactive,inactive,inactive,inactive,inactive,–,inactive,inactive,inactive
CC1(C)COCN1,inactive,inactive,inactive,inactive,inactive,–,inactive,inactive,inactive,inactive
CC(=O)Oc1ccc(C2(c3ccc(OC(C)=O)cc3)C(=O)Nc3ccccc32)cc1,inactive,inactive,inactive,inactive,inactive,inactive,inactive,–,inactive,inactive
SCCCCCCCCS,19.5 µM (active),inactive,inactive,inactive,inactive,inactive,inactive,inactive,inactive,–
NC(=O)c1ccccc1N,inactive,inactive,inactive,inactive,inactive,inactive,inactive,inactive,inactive,inactive
CCCOc1sc(C(=O)N2CCC(c3cc(CN)ccc3F)CC2)c(C)c1Br,17.9 µM (active),40 µM (active),22.5 µM (active),20 µM (active),17.9 µM (active),35.7 µM (active),–,–,39.7 µM (active),40 µM (active)
Cc1cnccn1,inactive,inactive,inactive,inactive,inactive,inactive,–,inactive,inactive,inactive
CC1(C)C(=O)N(Br)C(=O)N1Br,inactive,inactive,inactive,inactive,inactive,–,inactive,inactive,inactive,inactive
CCCCNc1c(C(=O)OCC)c(C)nc2c1cnn2CC,inactive,inactive,inactive,12 µM (active),13.4 µM (active),inactive,inactive,inactive,inactive,inactive
Cc1c(C(=O)O)cccc1[N+](=O)[O-],inactive,inactive,inactive,inactive,–,inactive,inactive,inactive,inactive,–
CC(C)=CCCC(C)CCOC(=O)C(C)C (configuration not stated),inactive,inactive,inactive,inactive,inactive,–,inactive,inactive,inactive,–
Cc1cccc(C)c1NC(=O)CN1CCN(CCCC(c2ccc(F)cc2)c2ccc(F)cc2)CC1,23.9 µM (active),inactive,21.3 µM (active),10.7 µM (active),10.7 µM (active),–,–,inactive,–,16.9 µM (active)
Oc1ccc(-c2ccccc2)c(Cl)c1,49 µM (active),inactive,inactive,24.5 µM (active),–,–,inactive,inactive,inactive,–
CN1[C@@H]2CC[C@H]1CC(OC(=O)C(CO)c1ccccc1)C2 (some centres not stated),inactive,inactive,inactive,inactive,–,–,inactive,inactive,inactive,inactive
COC(=O)CC#N,inactive,inactive,inactive,inactive,–,inactive,inactive,inactive,inactive,inactive
CCN(CC)CCNc1ccc(CO)c2sc3ccccc3c(=O)c12,13.4 µM (active),inactive,23.9 µM (active),16.9 µM (active),–,inactive,inactive,–,–,inactive
O=C1NCN(c2ccccc2)C12CCN(CCCC(c1ccc(F)cc1)c1ccc(F)cc1)CC2,6.74 µM (active),inactive,7.56 µM (active),19 µM (active),–,–,inactive,13.3 µM (active),29.8 µM (active),10.7 µM (active)
